Laboratory results: the supplement of paper PMC12636033
± gives the standard deviation of the averaged measurements. Over roughly 33,000 sequences, “E-score (rank enrichment, -0.5 to 0.5)” has its median near -0.0028; the highest 2% begin near 0.23. What follows is part of a selection rich in the highest values, with near analogues and random picks from the rest.

These sequences were tested on 2Sb-muMax20 (muMax20 with two 1,3-bis(methyl)benzene Cys staples, A13C/A17C and Q88C/A92C, C-terminal Lys) (assay: PBM 8-mer E-score (E-score (rank enrichment, -0.5 to 0.5)); higher = stronger preferential binding).
Description: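 Protein binding microarray (universal PBM chip covering all 10-mers in fixed probe flanks) with chemically synthesized human Max(13-93) bHLH-LZ analogs (not full-length Max) bearing noncanonical residues (hArg, Tha, Aib, Nle at 65) and aromatic Cys staples. Read-out per 8-mer (and its reverse complement): E-score (rank-based enrichment, -0.5 to 0.5) and Z-score of median probe intensity.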

Row | Sequence | PBM 8-mer E-score
1 | CGTGTTCC | -0.101 ± 0.093
2 | GCTCATTA | 0.155 ± 0.098
3 | CCCTACGA | 0.232 ± 0.0033
4 | CACACCTA | 0.251 ± 0.023
5 | ATATATGG | 0.279 ± 0.025
6 | ACGCACAG | -0.146 ± 0.017
7 | AAGACCTA | 0.0674 ± 0.017
8 | AAAATGCC | 0.00067 ± 0.042
9 | CTTCTCTC | -0.021 ± 0.036
10 | CCAAAACG | -0.0328 ± 0.043
11 | ACTTCTCT | -0.115 ± 0.094
12 | ATAGGAGG | -0.0435 ± 0.015
13 | GAGGGGCA | 0.0724 ± 0.043
14 | CAATCACG | 0.231 ± 0.021
15 | AGTAATTA | 0.202 ± 0.03
16 | GACTTCAC | -0.0215 ± 0.052
17 | ACGAAGAT | 0.0215 ± 0.059
18 | AGTATTAC | 0.236 ± 0.075
19 | AATAAAAT | 0.0858 ± 0.023
20 | CCTATAGG | 0.0292 ± 0.035
21 | ATACGCAG | -0.0883 ± 0.0056
22 | CACCCATA | 0.21 ± 0.0057

Row | Sequence | PBM 8-mer E-score
23 | CACAGCAA | 0.0823 ± 0.098
24 | GAACCACC | -0.0303 ± 0.047
25 | CATTCTTC | 0.0315 ± 0.021
26 | ATGCACTG | 0.062 ± 9.2e-05
27 | ACCTTTCC | 0.0327 ± 0.034
28 | AACTATAA | 0.102 ± 0.024
29 | CGAGTTAA | 0.0575 ± 0.082
30 | AGTATAAC | -0.0733 ± 0.029
31 | AGGTAGCG | -0.0415 ± 0.0036
32 | AAAGTACT | 0.136 ± 0.092
33 | ACGCGCGC | 0.1365 ± 0.00093
34 | GCCCAGGA | -0.14 ± 0.058
35 | ACCCCCAT | -0.188 ± 0.066
36 | TGCTAGCA | 0.245 ± 0.069
37 | ATAGGGCG | 0.138 ± 0.0092
38 | ACTACTGA | -0.123 ± 0.021
39 | AATTAAGA | 0.216 ± 0.038
40 | ACACGAGA | -0.125 ± 0.065
41 | AATACTCA | 0.102 ± 0.013
42 | AACCCCCA | -0.318 ± 0.021
43 | AAGTTCGG | -0.224 ± 0.029
44 | CATATTAG | 0.132 ± 0.032

Row | Sequence | PBM 8-mer E-score
45 | ACACCCTC | 0.0661 ± 0.073
46 | CCGAGCCA | -0.115 ± 0.0049
47 | CTTGTGTA | 0.116 ± 0.033
48 | AACAACAC | 0.2764 ± 0.0019
49 | AATACGTC | 0.0547 ± 0.024
50 | AGCGCCCC | -0.0138 ± 0.11
51 | GATCATAA | 0.278 ± 0.0031
52 | ACACGTGG | 0.416 ± 0.0009
53 | AATCACGT | 0.26 ± 0.025
54 | CGTAGCAA | -0.0306 ± 0.0061
55 | CTAATAGA | 0.12 ± 0.054
56 | ATATTATG | 0.277 ± 0.026
57 | GACTCAGA | -0.115 ± 0.064
58 | CTAAAGTA | -0.0474 ± 0.011
59 | ACGATCGC | 0.0439 ± 0.021
60 | CCGATCGC | 0.0847 ± 0.035
61 | CTAAGGTC | 0.0156 ± 0.022
62 | CAGTATCC | 0.0515 ± 0.025
63 | AAGAGGCC | -0.129 ± 0.067
64 | ATCGTCCG | -0.149 ± 0.027
65 | TATGAATA | 0.211 ± 0.052
66 | TAAGGCGA | 0.0332 ± 0.024

Row | Sequence | PBM 8-mer E-score
67 | AGTAGGGC | 0.0716 ± 0.0035
68 | ACGGAACT | -0.0318 ± 0.08
69 | AAACAAAT | 0.262 ± 0.056
70 | CCAATTAC | 0.238 ± 0.015
71 | ATAATTGA | 0.258 ± 0.029
72 | CGTGGAAG | 0.0947 ± 0.13
73 | CAATTCCA | 0.021 ± 0.024
74 | CGCGCGCG | -0.0393 ± 0.0083
75 | ATAGGAAT | -0.00103 ± 0.048
76 | AATACAAG | 0.243 ± 0.066
77 | ACAAAACC | 0.13 ± 0.14
78 | AGCATAAG | 0.0893 ± 0.055
79 | CCGCGCGC | 0.01 ± 0.0081
80 | TATATATA | 0.326 ± 0.048
81 | AATGGCGG | -0.0858 ± 0.063
82 | CCCATCAA | 0.12 ± 0.019
83 | ATCTTAAA | 0.0723 ± 0.05
84 | CACACGTG | 0.338 ± 0.022
85 | TGCACTAA | 0.102 ± 0.019
86 | ACGAAGGC | -0.148 ± 0.011
